Data from PubChem BioAssay AID2177 (The Scripps Research Institute Molecular Screening Center, 2009).
Among all 320,000 compounds or so, about 1,200 (0.38%) were called active. This is one part of a sample in which actives are shown more often than they occur. Values without a mark were called inactive.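 The calls were made as follows: active = inhibition above the screen-wide mean plus 3 SD, limit set per campaign (cut at about 26% in these data); inactive = the rest.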

These compounds were tested against Acyl-protein thioesterase 2 (Homo sapiens) (UniProt O95372) (assay: LYPLA2 inhibitors, primary screen, counter-screen for PME1 inhibitor project, biochemical, fluorescence polarization, FP-Rh probe ABPP (AID 2177;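 also: 0% = LYPLA2 with DMSO and 100% = wells lacking LYPLA2 enzyme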)). Conditions: recombinant LYPLA2, FP-Rh probe fluorescence polarization; at 5.9 µM; hits give high values.
Sequence of Acyl-protein thioesterase 2 (Homo sapiens) (O95372 whole entry, looked up): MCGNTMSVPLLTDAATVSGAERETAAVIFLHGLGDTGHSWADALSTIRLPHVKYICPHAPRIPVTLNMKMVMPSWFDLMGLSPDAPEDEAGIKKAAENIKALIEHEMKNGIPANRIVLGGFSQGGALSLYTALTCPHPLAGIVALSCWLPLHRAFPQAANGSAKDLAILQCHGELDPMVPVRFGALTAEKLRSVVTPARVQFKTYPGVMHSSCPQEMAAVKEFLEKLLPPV

Compound | inhibition
O=C(c1ccc2c(c1)N(Cc1ccc(F)cc1)C(=O)c1ccccc1S2(=O)=O)N1CCN(c2ccccn2)CC1 | 1.84%
COc1ccc(N2CCN(C(=O)c3ccc(N4CCCCS4(=O)=O)cc3)CC2)cc1 | 63% (active)
O=P(O)(CP(=O)(c1ccccc1)c1ccccc1)c1ccccc1O | -2.71%
O=C(Nc1ccc([N+](=O)[O-])cc1)OCCc1ccccn1 | 1.34%
COC(=O)c1cc(NC(=O)c2cccnc2)ccc1N1CCOCC1 | 2.91%
O=C(COc1ccc(Cl)cc1)N1CCN(c2cccc(C(F)(F)F)c2)CC1 | 69.5% (active)
Cc1ccccc1NC(=O)Cc1nc(COC(=O)c2cccnc2Cl)cs1 | 2.11%
N#Cc1ccc(C2=CC(=O)C[C@H](c3ccc(Cl)cc3)C2)cc1 | 43.3% (active)
O=C(CSc1nnc(-c2ccc([N+](=O)[O-])cc2)o1)Nc1ccccn1 | 0.49%
COc1ccc(CN(C)C(=O)Cc2ccsc2)c(OC)c1OC | 4.71%
COc1ccc(-c2nc(CS(=O)CC(=O)NCc3ccccn3)c(C)o2)cc1 (configuration not stated) | 27.8% (active)
COc1ccc(C(C#N)Nc2ccc(C)cc2)cc1 (configuration not stated) | 29.2% (active)
CCOc1ccc(N2CC(C(=O)NCCN3C(=O)S/C(=C\c4cccnc4)C3=O)CC2=O)cc1 (configuration not stated) | 6.19%
CCOc1ccc(C(=O)NC(=S)Nc2ccc(NC(=O)C(C)C)cc2)cc1[N+](=O)[O-] | 19.4%
Cn1cc(CNC(=O)c2ccc(OC3CCN(Cc4ccccn4)CC3)cc2)cn1 | 11%
O=C(CSCc1ccc([N+](=O)[O-])cc1)Nc1cccc(C(=O)Nc2ccccc2C(=O)O)c1 | -6.72%
COc1ccc(N2CCN(C(=O)c3cccs3)CC2)cc1 | 8.83%
c1ccc(-c2ccnc3nc(-n4cccc4)nn23)cc1 | 5.32%
Cc1csc2nc(COC(=O)c3cccc(N(C)C)c3)cc(=O)n12 | 6.85%
COc1ccc(C(C#N)Nc2ccccc2C)cc1 (configuration not stated) | 2.16%
CCOc1cc(S(=O)(=O)NCc2ccc3c(c2)OCO3)ccc1F | 7.67%
COc1ccccc1CNC(=O)C1CCN(S(=O)(=O)c2ccc3c(c2)CC(C)N3C(=O)C2CC2)CC1 (configuration not stated) | 14.5%
COc1ccccc1N1CC(C(=O)NCCN2C(=O)S/C(=C\c3cccnc3)C2=O)CC1=O (configuration not stated) | 1.85%
CCOC(=O)N1CCN(S(=O)(=O)c2ccc3c(c2)C(C)C(=O)N3)CC1 (configuration not stated) | -2.51%

Compound | inhibition
COc1ccc2c(c1)C=CC1(O2)N(CCO)c2ccccc2C1(C)C (configuration not stated) | -20.1%
O=C(CCCN1C(=O)CSc2ncccc21)N1CCN(c2cccc(C(F)(F)F)c2)CC1 | 63.4% (active)
Cc1cc(C)n(CC(=O)Nc2ccc([N+](=O)[O-])cc2)n1 | -3.9%
CCN(CC)CCNC(=O)Cn1cnc2sc(C)c(S(=O)(=O)N3CCOCC3)c2c1=O | -2.7%
CCC(=O)c1ccc(OCC(O)CN2CCN(c3cccc(C(F)(F)F)c3)CC2)cc1 (configuration not stated) | 64.8% (active)
COc1ccc([C@H]2CC(=O)C=C(c3ccc(C)cc3)C2)cc1 | 15.7%
Cc1onc(C(=O)Nc2ccc3c(c2)OCO3)c1[N+](=O)[O-] | 7.4%
Cc1ccccc1OCC(O)CN1CCN(c2ccccn2)CC1 (configuration not stated) | -3.92%
Cc1[nH]c2ccccc2c1C(=O)C(C)Sc1nnc(C2CC2)o1 (configuration not stated) | 1.82%
COCCc1nn2c(=O)cc(COC(=O)c3cc(OC)c(OC)c(OC)c3)nc2s1 | 7.86%
CCC1CCCCN1C(=O)CSc1nc2c(c(=O)n(C)c(=O)n2C)n1C (configuration not stated) | 1.22%
CCN(CC(=O)Nc1ccccc1OC)C(=O)CC1CC2CCC1C2 (configuration not stated) | 4.24%
CCN(CC)CCNC(=O)c1sc2ncn(CC(=O)Nc3ccc(C)c(Cl)c3)c(=O)c2c1C | 32.4% (active)
CCOc1[nH]n(-c2ccc(Cl)cc2)c(=O)c1C=Nc1ccc(O)cc1 | 3.53%
COCCn1c(SCC(=O)c2[nH]c(C)c(C(C)=O)c2C)nc2ccccc2c1=O | -1.43%
CCC(C)NC(=O)c1ccc(NC(=O)CC2SC(N3CCCCC3)=NC2=O)cc1 (configuration not stated) | -2.2%
Cc1ccc(N2CCN(C3=NC(=O)/C(=C\c4cccs4)S3)CC2)cc1 | 51.7% (active)
CC(=O)Nc1ccc(N2C(=O)CCC2=O)cc1C | 2%
COc1ccccc1C(=O)NC(CCSC)C(=O)N1CCN(C(C)=O)CC1 (configuration not stated) | -2.46%
CC[N+](C)(CC)CCC[n+]1c(-c2ccccc2)c2cc(N)ccc2c2ccc(N)cc21 | 72.4% (active)
CCOC(=O)c1c(-c2ccccc2)oc2ccc(OCC(=O)NN)cc12 | -13%
CCC(CC)COC(=O)C1=C(C)NC(=O)NC1c1ccc([N+](=O)[O-])cc1 (configuration not stated) | 28.8% (active)
COc1cc(NS(=O)(=O)c2ccc3ccccc3c2)c2ncccc2c1 | -11.9%
